This passage reports growth results from PubChem BioAssay (NCI).

This is part of a sample that, as a whole, favours compounds with a hit. Of some 83,000 tested, about 20% had one in any assay.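 In brief: 96-well plates, 48 h treatment, single concentration, percent growth endpoint.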 Unmarked numbers belong to inactive results. Calls of active or inactive are those of the source.

For this assay, the system named is NCI/ADR-RES ovarian. In words: NCI-60 one-dose screen, 48 h (100 = growth as untreated, 0 = no growth, -100 = all killed). The note with it: 10 µM unless noted. The method, then:
Growth inhibition of the NCI/ADR-RES human […] tumor cell line is measured as a screen for anti-cancer activity. Cells are grown in 96 well plates and exposed to the test compound for 48 hours. Compounds are tested at a single concentration, which is 10^-5 M for most compounds. The reported endpoint is percent growth (GI% or GIPRCNT), where numbers from 0 - 100% represent growth inhibition, and numbers from -100% - 0 represent cell death. For example, a value of 40 represents 60% growth inhibition. A value of 0 means no net growth occurred over the course of the experiment. A value of -40 indicates 40% of cells at the beginning of the experiment died by the end of the experiment. A value of -100 means all cells are dead at the end of the experiment.
NCI-60 Human Tumor Cell Lines Screen was performed using the standard one-dose NCI protocol, which is described in more detail at https://dtp.cancer.gov/discovery_development/nci-60/default.htm.
Compounds with GIPRCNT values below 10 were considered active. Activity score was based on GIPRCNT using the following formula: […]
Score is 0 for GIPRCNT values of 100 or above, 50 for GIPRCNT values of 0, and 100 for GIPRCNT values of -100.
In the case of `Oc1ccc(Nc2nccc(-c3ccc4ccccc4c3)n2)cc1`, the growth is 14.7%.
Take `CCCCCCCCCCCCS(=O)CC(C)O` (stereo not given): the growth was 117%.
Under `CCOc1ccc(Nc2nc(-c3c(C)nc4ncccn34)cs2)cc1` stands 8.95% (active); under `CCCCCCCCCCCCNC(=O)[C@H]1CSC(c2ccc(OC)c(F)c2)N1` (stereo not given in full), -60.4% (active).
Under `O=C(Nc1ccc(Oc2ccc(F)cc2)c(Cl)c1)c1cccnc1` stands 85.1%; under `CCCCCC(=O)N(CCCC)CCCC`, 111%.
The value for `Oc1ccccc1N=Cc1c(O)ccc2ccccc12` was 56.8%; that for `O=C(Nc1ccc(CN2CCOCC2)cc1)c1[nH]ncc1Nc1ncnc2sccc12` was 4.5% (active).
On to `COc1cc(OC)c(/C=C/c2cc[n+](C)c3ccccc23)c(OC)c1`, for which the growth was 91.3%.
Turning to `CC(C)(C)n1cc(-c2ccnc(NCCNS(=O)(=O)c3ccccc3)c2)c(-c2cccc(O)c2)n1`, the growth is 74.8%.
For `O=C(NC(Cc1ccccc1)C(=O)CCl)OCc1ccccc1` (stereo not given), the growth is 75.1%.
The value for `O=C(/C=C/c1cccc(Br)c1)c1ccccc1` was 103%.
Turning to `COc1ccc(-c2nn(-c3ccccc3)cc2/C=C/C(=O)OCc2cn(-c3ccc(F)c(Cl)c3)nn2)cc1`, the growth was 73.9%.
The value for `COc1ccc(-n2c(C)nc3c(c(C)nn3-c3ccccc3)c2=O)cc1` was -12.9% (active).
Under `COc1ccc(S(=O)(=O)NCCCNc2nccc(-c3c(-c4cccc(N)c4)nc4sccn34)n2)cc1` stands 94.7%; under `COc1cccc(-c2cn3c(ccc4ccccc43)n2)c1`, 15%; under `COc1cnc2c(c1)C(=O)c1c-2n(CCCBr)c(=O)c2cc([N+](=O)[O-])ccc12`, 11.6%.
Regarding `CCCCN(CC)CCCCCCCCCCN1CCCc2cc(OC)ccc21`, the growth was 25.9%.
Under `CCCCCCCCCCCCCCCC[N+]1(CC)CCCC1` stands 85.8%; under `COc1cc(-c2c3c(nc4c2c(C)nn4-c2ccccc2)-c2ccccc2C(=O)C3=O)cc(OC)c1OC`, 79.7%; under `CC1=CC(=O)CC(C)(C)[C@@]1(O)/C=C/[C@@H](C)O`, 95.6%.
As to `COc1cccc(/C=C\C(=O)c2ccccc2)c1`, the growth was 88%.
The value for `COc1cnc2c(c1)C(=O)c1c-2n(CCCN2CCCC2)c(=O)c2cc([N+](=O)[O-])ccc12` was -20.2% (active); that for `Cc1ccc(/C=C2\Oc3cc(OCC(=O)c4ccc(Cl)cc4)ccc3C2=O)cc1` was 102%; that for `CNc1nc(C)c(-c2nc(Nc3cccc(S(N)(=O)=O)c3)ncc2F)s1` was 5.57% (active).
The value for `CCN1CCN(Cc2ccc(NC(=O)Nc3nc4ccc(Oc5ccnc(C(=O)NC)c5)cc4s3)cc2C(F)(F)F)CC1` was -12.7% (active); that for `CCOC(=O)c1c2c(n3ccc(NC(=O)CCN4CCOCC4)cc13)C(=O)c1ncccc1C2=O` was 40.5%; that for `O=c1ccc2cc3ccccc3cc2[nH]1` was 93%.
Take `COc1ccc(-c2cnoc2-c2cc(OC)c3c(c2)OCCO3)cc1`: the growth was 3.01% (active).
The value for `COc1cc(OC)c(/C=C/C(=O)c2c(OC)cc(OC)cc2OC)c(OC)c1` was 12.3%; that for `CCCCN(CCCC)CCC(C)(O)c1cc2ccccc2c2ccccc12` (stereo not given) was 67.6%.
Under `COc1ccc(-c2csc(NC(=O)CN3CCN(c4cc5c(cc4F)c(=O)c(C(=O)O)cn5C4CC4)CC3)n2)cc1` stands 60.7%; under `Nc1cccc(-c2nc3sccn3c2-c2ccnc(NCCCNS(=O)(=O)c3ccc(C(F)(F)F)cc3)n2)c1`, 0.058% (active).
The value for `COc1cc(C2C(C(=O)c3cccs3)=C(O)C(=O)N2CCN2CCOCC2)cc(OC)c1OC` (stereo not given) was 107%; that for `CC(=O)Nc1ccc2c(c1)c(NC(C)=O)nn2C(=O)Nc1ccc(Cc2ccccc2)cc1` was 89.4%.
For `NS(=O)(=O)c1ccc(-n2ncc3c(=O)[nH]c(CN4CCN(c5cc6c(cc5F)c(=O)c(C(=O)O)cn6C5CC5)CC4)nc32)cc1`, the growth is 94.4%.
Under `CNC(=S)N/N=C/CSC/C=N/NC(=S)NC` stands 97.9%.
Regarding `COc1ccc2nc3cc(Cl)ccc3c(N3CCN(c4ccnc(N5CCN(C)CC5)n4)CC3)c2c1`, the growth was 84.9%.
The value for `O=C1Nc2ccccc2/C1=C/C(=N/c1nnc(-c2ccc(Cl)cc2)s1)c1ccccc1` was 41%; that for `O=C(Nc1ccc(Nc2cc(Nc3ccccc3)ncn2)cc1)Nc1cc(C(F)(F)F)ccc1F` was 81.1%.
